Screening results as filed in PubChem BioAssay.
DT40 TDP1 CPT: DT40-hTDP1 cell growth loss with CPT; 420,000 tested, 12% active; chicken DT40 Tdp1-/-;hTDP1 cells + 20 nM CPT, ATP luminescence, 48 h; Potency, µM (highest dose often 46.2 µM), inactives show at the top dose activity change, negative = growth inhibition, usual class: inhibitors; AID 686979; further: potency means the concentration at half of the fitted maximal effect; nearly all actives have a fitted effect of over 55% in size
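Chicken DT40 Tdp1-/- cells stably complemented with human TDP1 were seeded at 400 cells/well in medium containing 20 nM camptothecin, exposed to pin-transferred compounds, and grown at 37 °C for at least 48 hr. Viability was read as ATP luminescence.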
VP16 counter: Gal4-VP16 reporter inhibition counter-screen | Drosophila S2 Gal4-VP16 UAS-luciferase, luminescence, 20 h | Potency, µM (doses to about 53.6 µM), for inactives: at the top dose activity, negative = inhibition, actives largely listed as inhibitors | 310,000 tested, 3.5% active;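 further: Gal4-VP16 expression switched on by copper sulfate through the metallothionein promoter; potency means the concentration at half of the fitted maximal effect; nearly all actives have a fitted effect of over 50% in size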
LDHA block: LDHA (human) enzyme inhibition; 480,000 tested, 0.15% active; purified LDHA, NADH/diaphorase-resazurin fluorescence; active compounds read low; activity change, % (values are at about 110 or 230 µM); P00338; AID 1347041; in the data active means activity change below about -30%; inconclusive means mostly about -25% to -30%;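 further: plate controls were DMSO wells for no effect and wells without enzyme for full effect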
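Resorufin fluorescence (ex540/em590), read at 0 and 20 min after diaphorase/resazurin addition, reports the NADH left after a 5 min room-temperature reaction of 2 nM human LDH5 with 0.06 mM NADH and 0.2 mM pyruvate.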
RORg inh: ROR gamma (mouse) transcription inhibition | 310,000 tested, 5.4% active | Potency, µM (top dose mostly 53.6 µM), without a hit: at the highest dose activity change, negative = inhibition, hits mostly inhibitors | Drosophila S2 Gal4-RORgamma UAS-luciferase reporter, 20 h | P51450; further: potency means the concentration at half of the fitted maximal effect; nearly all actives have a fitted effect of over 60% in size
Target sequence (P51450 whole entry, looked up, the tested form may be a part): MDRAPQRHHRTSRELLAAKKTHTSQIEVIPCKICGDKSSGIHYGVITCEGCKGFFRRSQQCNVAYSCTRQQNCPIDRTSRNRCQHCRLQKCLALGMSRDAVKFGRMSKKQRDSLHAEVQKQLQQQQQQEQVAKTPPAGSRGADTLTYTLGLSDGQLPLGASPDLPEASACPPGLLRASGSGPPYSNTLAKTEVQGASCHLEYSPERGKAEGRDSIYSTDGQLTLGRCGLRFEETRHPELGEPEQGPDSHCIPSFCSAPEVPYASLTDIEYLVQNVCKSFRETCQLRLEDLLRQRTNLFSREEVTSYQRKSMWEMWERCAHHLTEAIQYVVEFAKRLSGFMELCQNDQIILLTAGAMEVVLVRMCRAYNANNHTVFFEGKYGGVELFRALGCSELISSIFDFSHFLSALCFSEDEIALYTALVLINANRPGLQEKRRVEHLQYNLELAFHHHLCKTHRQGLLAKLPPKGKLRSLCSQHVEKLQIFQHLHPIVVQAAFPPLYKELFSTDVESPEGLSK
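Compounds are pin-transferred onto Drosophila Schneider cells expressing a copper-inducible Gal4–ROR gamma transactivation domain fusion. After 1 hr, copper sulfate is added to 700 uM final; luciferase is read 20 hr later.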
DT40 TDP1 no CPT: qHTS for Inhibitors of human tyrosyl-DNA phosphodiesterase 1 (TDP1): qHTS in cells in absence of CPT; Potency, µM (top dose mostly 46.2 µM), for the others: top-dose activity change, negative = growth inhibition, actives largely listed as inhibitors; AID 686978, 2013; DT40 Tdp1-/- hTDP1 cells, no CPT, ATP luminescence, 48 h; 420,000 tested, 15% active; further: potency means the concentration at half of the fitted maximal effect; nearly all actives have a fitted effect of over 55% in size
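Luminescent ATP content (CellTiter-Glo) served as the growth readout. Knockout chicken DT40 cells expressing human TDP1 were exposed to compounds without camptothecin for a minimum 48 hr at 37 °C.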
IL-1B inflam inh: blocks inflammasome-driven IL-1 beta release. activity change, % at 57.5 µM. 360,000 tested, 4.7% active. THP-1 LPS/ATP IL-1B secretion, AlphaLISA, 16 h; active compounds read low; in the data active means activity change below about -50%; inconclusive means mostly about -30% to -49%
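Secreted IL-1B measured by AlphaLISA bead assay after 16 h compound exposure of THP-1 cells; compounds (final up to 57.5 uM) added 1 h before LPS (250 ng/mL) and ATP (1.25 mM) stimulation; lower signal means less secretion.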
The depositor's hits bear a star; u = inconclusive; x = no result given. A selection: hits, their analogues and other compounds. The true share with any hit is near 18%. Unless noted, the call rests on the fitted dose curve; in most records, active means well fitted curve in the direction sought with a large enough effect; inconclusive means small, poorly fitted or top-dose-only effect, or another doubt; inactive means no such curve, though single readings can be large; an effect the other way counts as inactive or inconclusive. Unless noted, on the % scale 0 is the no-effect control and ±100 the full control effect.

SMILES	DT40 TDP1 CPT	VP16 counter	LDHA block	RORg inh	DT40 TDP1 no CPT	IL-1B inflam inh
COc1ccc(Cl)cc1NC(=O)CCc1ncc(-c2ccc(F)cc2)o1	x	x	7.6	x	x	x
Cc1ccc(OCc2nc(-c3ccccc3OCC(=O)N3CCCC(C)C3)no2)cc1 (stereo not given)	x	x	-18.5	x	x	x
CCCc1c(C(=O)OCC)[nH]c2c1C(=O)CC(c1ccc(OC)c(OC)c1)C2 (stereo not given)	x	x	-2.4	x	x	x
Brc1cccc(-c2nnco2)c1	-10.4%	u	-7.9	20µM*	-21.7%	0.0
O=C(C=Cc1ccc(Cl)s1)c1ccc(Cl)s1	u	x	1.1	x	u	-51.0*
CC(=O)c1ccc(NC(=O)Nc2ncn(Cc3cccc(C)c3)n2)cc1	-21.4%	7.0%	-6.7	u	u	13.4
CCc1ccccc1NC(=O)C1CCN(C2=NS(=O)(=O)C(c3ccc(C)c(C)c3)=C2C)CC1	u	x	-9.7	x	u	x
Cc1ccc(NC(=O)c2cc(S(=O)(=O)NCCc3ccccc3)ccc2F)cc1Cl	u	u	-4.5	u	u	-88.0*
C1=C(c2ccccc2)Nc2nc3ccccc3n2C1c1ccccc1 (stereo not given)	x	x	15.2	x	x	x
Nc1ccc(-c2nc3ccc(C(=O)O)cc3s2)cc1	-29.8%	0.631µM*	-7.3	0.562µM*	-26.4%	4.4
CCn1c2c(c(=O)n3ncc(C(=O)Nc4ccc(OC(F)(F)F)cc4)c13)CN(Cc1ccc(OC)cc1)CC2	u	x	8.3	x	23.1µM*	x
COc1cccc(CNC(=O)c2ccc(CS(=O)c3ccccc3Cl)o2)c1 (stereo not given)	x	x	-6.8	x	x	x
COc1cc(OC)c(CC2C(=O)Nc3ccc(Br)cc32)c(OC)c1 (stereo not given)	x	x	24.7	x	x	x
CCCN1CNC(=S)N(CC2CCCO2)C1 (stereo not given)	10.8%	u	-3.7	u	2.4%	11.0
CCCN1C(=O)c2[nH]nc(-c3cccc(OC)c3)c2C1c1ccccn1 (stereo not given)	u	x	-3.0	x	20.6µM*	x
CC(=O)Nc1cccc(OCc2ccc(S(=O)(=O)Cc3ccccc3)cc2)c1	u	-11.7%	-2.6	18.2%	20.6µM*	16.4
CCCN(C(=O)c1cc2c(=O)n(CC)c3ccccc3c2s1)c1ccccc1F	8.2µM*	x	0.0	x	6.51µM*	x
COc1ccc(C)cc1NC(=O)c1cnc(N2CCOCC2)c2ccccc12	x	x	5.1	x	x	x
Cc1ccc(C)c(N2CCN(c3cnn(-c4nc5ccccc5s4)c(=O)c3Cl)CC2)c1	9.2µM*	-20.0%	-1.6	-11.8%	9.2µM*	-5.1
CCc1cc2c(=O)n(CCC(C)C)c(=S)[nH]c2s1	u	1.41µM*	-1.3	0.199µM*	u	100.0
CCOc1ccc(CCNc2ncnc3onc(-c4ccc(Cl)cc4)c23)cc1OCC	u	x	1.5	x	u	x
CC1=C(C(=O)N(C(C)C)C(C)C)CC(CC(=O)NCc2ccco2)C(=O)N1Cc1ccc(C(C)(C)C)cc1 (stereo not given)	20.6µM*	x	6.7	x	16.4µM*	-23.1
O=C(COc1cccc2cccnc12)N1CCc2ccccc2C1	u	8.5%	12.0	17.6%	u	23.7
O=C1COc2ccc(C(=O)COC(=O)c3nn(-c4ccccc4)c(=O)c4ccccc34)cc2N1	x	x	-1.4	x	x	x
CCOc1ccc(-n2cc(-c3ccccc3)c3c(NCC4CCCO4)ncnc32)cc1 (stereo not given)	x	x	13.7	x	x	x
O=C(N/N=C/c1cc2c(cc1Br)OCO2)c1cccnc1	4.9%	6.4%	-0.6	-1.8%	u	u
COc1ccc(S(=O)(=O)Nc2cc(N3CCCS3(=O)=O)ccc2C)cc1OC	x	x	-5.0	x	x	x
